A selection: hits, their analogues and other compounds. The true share with any hit is near 8.8%.
HT1080-NT tox = kills 2HG-producing HT-1080-NT fibrosarcoma cells; AID 686970; HT-1080-NT fibrosarcoma viability, CellTiter-Glo ATP luminescence, 48 h; 360,000 compounds, 1.6% hits; Potency, µM (highest dose often 46.1 µM), inactives show at the top dose activity, negative = less viability, usual class: cytotoxic;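 further: NT is the 2HG producing partner of a matched IDH1 knockdown line; potency means the concentration at half of the fitted maximal effect; 0% = DMSO-treated cells and -100% = media-only wells without cells; nearly all actives have a fitted effect of over 55% in size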
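750 cells/well, RPMI + 5% FBS; 2 h settle, compound pin-transfer, 48 h at 37 degrees C. CellTiter-Glo 10 min RT, luminescence. Normalized to DMSO and media-only wells.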
KB-3-1 cytotox = kills parental KB-3-1 adenocarcinoma cells | KB-3-1 viability, CellTiter-Glo ATP luminescence, 72 h | Potency, µM (doses to about 46.1 µM), actives largely listed as cytotoxic | 400,000 compounds, 1.4% hits | AID 1347075; further: potency means the concentration at half of the fitted maximal effect; nearly all actives have a fitted effect of over 60% in size
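Screening of KB-3-1 cells (DMEM, 10% FBS, phenol-red free) ran from lowest to highest compound concentration; after 72 h at 37 °C viability was read luminescently and curves fitted.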
KB-V1 MDR tox = KB-V1 MDR subline cytotoxicity; KB-V1 MDR cells viability, CellTiter-Glo, 72 h; Potency, µM (titrated, usually from 46.1 µM), most hits filed as cytotoxic; 400,000 compounds, 3.4% hits; AID 1347076; further: potency means the concentration at half of the fitted maximal effect; nearly all actives have a fitted effect of over 60% in size
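KB-V1, DMEM (no phenol red) + 10% FBS; cpd pin-transferred, titration series; 72 h, 37 degrees C; CellTiter-Glo, luminescence. Data normalized, curve-fit.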
HT1080 IDH1KD tx = HT-1080 IDH1 knockdown cell toxicity (counter line). HT-1080 IDH1 knockdown viability, ATP luminescence, 48 h. Potency, µM (doses to about 46.1 µM), for the others: at the top dose activity, negative = toxicity, most hits filed as cytotoxic. 360,000 compounds, 2% hits. AID 686971;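 further: potency means the concentration at half of the fitted maximal effect; 0% = DMSO wells and -100% = cell-free medium wells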
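HT-1080-IDH1KD cells (IDH1 knocked down), 750/well in RPMI with 5% FBS, treated with compound 48 h at 37 degrees C. Viability by CellTiter-Glo luminescence, normalised to DMSO and no-cell wells; concentration-response curves classed.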
IL1B secr inh = blocks inflammasome-driven IL-1 beta release. AID 743279. THP-1 LPS/ATP IL-1B secretion, AlphaLISA, 16 h; stronger effect = lower value. activity change, % at 57.5 µM. 360,000 compounds, 4.7% hits; in the data active means activity change below about -50%; inconclusive means mostly about -30% to -49%
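THP-1 cells pretreated 1 hr with compounds (up to 57.5 uM final), then stimulated with LPS (250 ng/mL final) plus ATP (1.25 mM final); secreted IL-1B measured by AlphaLISA after 16 hr, decreased signal indicating inhibition.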
Starred values were filed as active, the others as inactive; i = inactive; ? = inconclusive; . = no result given. Unless noted, the call rests on the fitted dose curve; in most records, active means well fitted curve in the direction sought with a large enough effect; inconclusive means small, poorly fitted or top-dose-only effect, or another doubt; inactive means no such curve, though single readings can be large; an effect the other way counts as inactive or inconclusive. Unless noted, on the % scale 0 is the no-effect control and ±100 the full control effect.

SMILES	HT1080-NT tox	KB-3-1 cytotox	KB-V1 MDR tox	HT1080 IDH1KD tx	IL1B secr inh
CS(=O)(=O)N(CC(=O)N1CCCCCC1)c1cccc(Br)c1	1%	i	21µM*	1%	-7
O=C(COc1cc2oc(=O)c3c(c2cc1Cl)CCC3)Nc1ccccn1	9%	i	i	3%	-5
COc1cc(OC)c(C2=NOC(C(=O)NCc3cccs3)C2)cc1Cl (configuration not stated)	4.1µM*	i	7.3µM*	4.6µM*	13
COc1ccc(CCNCC(O)COc2cccc(Br)c2)cc1OC (configuration not stated)	-16%	i	i	-19%	-61*
COc1ccccc1-n1nc(-c2ccccc2)c2cnc3c(F)cc(F)cc3c21	.	i	i	.	.
CN(c1ccccc1)S(=O)(=O)c1ccc(NC(=O)c2ccc(-c3ccccc3)cc2)cc1	?	i	?	-9%	-7
CN(C)C(=O)COc1ccc(C(=O)/C=C/c2cccnc2)cc1	?	?	i	?	-101*
O=C(NC1CCCCC1)C1CCCN1S(=O)(=O)c1ccc(Cl)cc1 (configuration not stated)	1%	i	?	-1%	0
Cc1cc(C(=O)Nc2ccc3c(c2)OCO3)no1	?	i	i	21µM*	-16
O=C(c1ccccc1)c1ccc(Oc2ccc([N+](=O)[O-])cc2[N+](=O)[O-])cc1	15µM*	?	?	12µM*	-95*
COCCN(CCOC)Cc1cc(=O)oc2cc(C)ccc12	25%	i	i	3%	24
CC(=O)NC(CC(C)C)C(=O)NC(Cc1ccccc1)C(N)=O (configuration not stated)	2%	i	i	4%	-1
Cc1ccc(C)c(OCC(O)CN2CCC(Cc3ccccc3)CC2)c1 (configuration not stated)	?	?	i	-15%	-60*
O=C(COC(=O)c1cccnc1Cl)Nc1nc(-c2ccccc2)cs1	14%	i	i	11%	-22
COC(=O)c1ccc2nc(-c3cccc(Br)c3)c(Cc3ccccc3OC)n2c1	10%	i	i	12µM*	0
COc1ccc(NCc2ccc(OC)c(Cn3ccnc3)c2)c(OC)c1	-5%	i	?	-7%	-69*
Cc1ccc(S(=O)(=O)N2CCCCC2)cc1NC(=O)Nc1ccc(Cl)cc1Cl	7%	i	i	7%	-8
Cc1ccc(NC2=C/C(=N/S(=O)(=O)c3cccs3)c3ccccc3C2=O)cc1C	-1%	i	i	0%	0
O=C(Nc1ccc(-c2nc3ccccc3[nH]2)cc1)c1ccc(Oc2ccccc2)cc1	.	i	i	.	.
CC(=O)Nc1ccc(S(=O)(=O)NCCC(=O)Nc2ccc(C)c(Cl)c2)cc1	9%	i	i	4%	7
O=C1C=C(Nc2ccc(Cl)cc2)CC(c2ccc(Cl)cc2)C1 (configuration not stated)	?	i	23µM*	-21%	-85*
CC(=O)Nc1ccc(Nc2nc(C)c([N+](=O)[O-])c(Nc3ccc(NC(C)=O)cc3)n2)cc1	2%	i	i	0%	-5
CCCCN1CC(N2CCN(CCN(C)C)CC2)CS1(=O)=O (configuration not stated)	-4%	i	i	8%	0
CCOC(=S)SCC(=O)Nc1nccs1	-15%	i	i	?	-99*
COc1cccc(C2CC(c3cccs3)=NN2C(=O)CSc2nc3ccccc3s2)c1OC (configuration not stated)	10%	?	12µM*	2%	0
SMILES	HT1080-NT tox	KB-3-1 cytotox	KB-V1 MDR tox	HT1080 IDH1KD tx	IL1B secr inh
COc1cc(C2c3cc4c(cc3CC3COC(=O)N32)OCO4)cc(OC)c1OC (configuration not stated)	1.3µM*	0.73µM*	2.1µM*	1µM*	2
COc1ccc(NC(=O)CN(C)C(=O)/C=C/c2ccc(S(=O)(=O)N3CCCCCC3)cc2)cc1	-6%	?	21µM*	?	-16
CCOC(=O)C1=C(C)N(c2ccccc2)C(=O)NC1c1cccc([N+](=O)[O-])c1 (configuration not stated)	0%	i	21µM*	-3%	4
COCc1ccc(C(=O)N2CCCC(C(=O)c3ccc(SC)cc3)C2)s1 (configuration not stated)	-2%	i	i	-9%	0
COc1ccc(OCCOC(=O)CNC(=O)c2ccc(Cl)cc2Cl)cc1	-4%	i	i	-1%	8
O=C(Nc1ccccc1Cl)c1cc(=O)c2ccccc2o1	3%	i	?	-7%	-12
CC(=O)Nc1sc2c(c1C(c1ccccc1Cl)N1CCN(CCO)CC1)CCCC2 (configuration not stated)	-16%	i	i	0%	-2
CCOc1ccccc1NC(=O)CCN(c1ccc(C)cc1)S(=O)(=O)c1ccccc1	-12%	?	2.6µM*	-24%	6
Cc1ccc(C)c(C2NC(=O)c3ccccc3N2)c1 (configuration not stated)	?	?	i	2.3µM*	10
CCN1CCN(CNC(=O)c2cnccn2)CC1	-4%	?	23µM*	1%	6
O=C(CSC1=NC2(CCCCC2)N=C1c1ccccc1)Nc1ccc2c(c1)OCCO2	-4%	i	i	-7%	-80*
COc1ccc(N2CCN(C(=O)c3cccc(N4C(=O)C5CC=CC(C)C5C4=O)c3)CC2)cc1 (configuration not stated)	14%	i	18µM*	0%	0
Cc1ccc(C)c(C(=O)c2ccccc2NC(=O)c2ccccn2)c1	?	?	?	21µM*	18
CC(=O)c1ccc(N2CCN(C(=S)Nc3ccc(Oc4ccccc4)cc3)CC2)cc1	-16%	i	?	?	-66*
O=C(/C=C/c1ccc2c(c1)OCO2)c1ccc[nH]1	-10%	i	i	-2%	-95*
COc1ccc(CN(Cc2nc3ccccc3c(=O)[nH]2)C(=O)C(C)(C)C)cc1	4%	i	i	13%	-19
CCN(CC(=O)Nc1c(F)cccc1F)C(=O)/C=C/c1ccc(S(=O)(=O)N2CCCCCC2)cc1	-15%	?	?	?	-58*
OCCN1CCN(c2cc(C(F)(F)F)nc3c(F)cccc23)CC1	-2%	i	?	-2%	?
CN(CC(=O)NC(=O)NC1CCCCC1)CC(=O)Nc1ccc(OC(F)(F)F)cc1	-1%	i	i	-10%	-70*
Cc1nc([N+](=O)[O-])c(Br)n1Cc1ccc(Cl)c(Cl)c1	?	?	?	?	-60*
O=[N+]([O-])c1ccc(O)c(C=Nc2cccc3ccccc23)c1	-1%	i	i	-12%	19
COC(C[C@H](O)C[C@@H](O)COCc1ccccc1)OC	2%	i	i	5%	-3

High-throughput results as filed in PubChem.
